# Data published in the supplement of paper PMC4466140.
# B1: unnamed (peptide)
# chain: RTIRKLPLMSLSEYF
# B2: unnamed (peptide)
# chain: VNIPSPSSSPPPIPK
# Experiments:
# Test in all cases: SPOT peptide array binding signal intensity (averaged, normalized) (arbitrary units (background-subtracted, floor 0; scale differs between SH3 domains)); higher = stronger binding of the SH3 domain to the peptide
# AgAbp1 = biological target: AgAbp1
# How it was run: (§1)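 SH3 domains from four yeast species were expressed as GST fusions in E. coli BL21(DE3) and purified on glutathione Sepharose. Each was incubated at 10 μg/ml overnight at 4°C in TBS-based blocking buffer on cellulose membranes bearing synthetic 15-mer peptides, in which serines replaced cysteines. Bound protein was detected with anti-GST antibody, an HRP anti-mouse secondary and luminol, then imaged and quantified with Genespotter. The binding signal is the normalized, background-subtracted spot intensity averaged over replicates, in arbitrary units that are not the same from one domain to another.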
# AgBbc1 = biological target: AgBbc1
# How it was run: as §1
# AgBem1-D1 = biological target: AgBem1-D1
# How it was run: as §1
# AgBzz1-D1 = biological target: AgBzz1-D1
# How it was run: as §1
# AgBzz1-D2 = biological target: AgBzz1-D2
# How it was run: as §1
# AgCyk3 = biological target: AgCyk3
# How it was run: as §1
# AgFus1 = biological target: AgFus1
# How it was run: as §1
# AgHof1 = biological target: AgHof1
# How it was run: as §1
# AgHse1 = biological target: AgHse1
# How it was run: as §1
# AgLsb1 = biological target: AgLsb1
# How it was run: as §1
# AgLsb4 = biological target: AgLsb4
# How it was run: as §1
# AgMyo5 = biological target: AgMyo5
# How it was run: as §1
# AgNbp2 = biological target: AgNbp2
# How it was run: as §1
# AgRvs167 = biological target: AgRvs167
# How it was run: as §1
# AgSho1 = biological target: AgSho1
# How it was run: as §1
# AgSla1-D1-D2 = biological target: AgSla1-D1-D2
# How it was run: as §1
# AgSla1-D3 = biological target: AgSla1-D3
# How it was run: as §1
# CaAbp1-D1 = biological target: CaAbp1-D1
# How it was run: as §1
# CaAbp1-D2 = biological target: CaAbp1-D2
# How it was run: as §1
# CaBbc1 = biological target: CaBbc1
# How it was run: as §1
# CaBem1-D1 = biological target: CaBem1-D1
# How it was run: as §1
# CaBzz1-D1 = biological target: CaBzz1-D1
# How it was run: as §1
# CaBzz1-D2 = biological target: CaBzz1-D2
# How it was run: as §1
# CaCyk3 = biological target: CaCyk3
# How it was run: as §1
# CaFus1 = biological target: CaFus1
# How it was run: as §1
# CaHof1 = biological target: CaHof1
# How it was run: as §1
# CaHse1 = biological target: CaHse1
# How it was run: as §1
# CaLsb1 = biological target: CaLsb1
# How it was run: as §1
# CaLsb4 = biological target: CaLsb4
# How it was run: as §1
# CaMyo5 = biological target: CaMyo5
# How it was run: as §1
# CaNbp2 = biological target: CaNbp2
# How it was run: as §1
# CaRvs167 = biological target: CaRvs167
# How it was run: as §1
# CaRvs167-3 = biological target: CaRvs167-3
# How it was run: as §1
# CaSho1 = biological target: CaSho1
# How it was run: as §1
# CaSla1-D1-D2 = biological target: CaSla1-D1-D2
# How it was run: as §1
# CaSla1-D3 = biological target: CaSla1-D3
# How it was run: as §1
# ScAbp1 = biological target: ScAbp1
# How it was run: as §1
# ScBbc1 = biological target: ScBbc1
# How it was run: as §1
# ScBem1-D1 = biological target: ScBem1-D1
# How it was run: as §1
# ScBzz1-D1 = biological target: ScBzz1-D1
# How it was run: as §1
# ScBzz1-D2 = biological target: ScBzz1-D2
# How it was run: as §1
# ScCyk3 = biological target: ScCyk3
# How it was run: as §1
# ScFus1 = biological target: ScFus1
# How it was run: as §1
# ScHof1 = biological target: ScHof1
# How it was run: as §1
# ScHse1 = biological target: ScHse1
# How it was run: as §1
# ScLsb1 = biological target: ScLsb1
# How it was run: as §1
# ScLsb2 = biological target: ScLsb2
# How it was run: as §1
# ScLsb3 = biological target: ScLsb3
# How it was run: as §1
# ScLsb4 = biological target: ScLsb4
# How it was run: as §1
# ScMyo3 = biological target: ScMyo3
# How it was run: as §1
# ScMyo5 = biological target: ScMyo5
# How it was run: as §1
# ScNbp2 = biological target: ScNbp2
# How it was run: as §1
# ScPex13 = biological target: ScPex13
# How it was run: as §1
# ScRvs167 = biological target: ScRvs167
# How it was run: as §1
# ScSho1 = biological target: ScSho1
# How it was run: as §1
# ScSla1-D1-D2 = biological target: ScSla1-D1-D2
# How it was run: as §1
# ScSla1-D3 = biological target: ScSla1-D3
# How it was run: as §1
# SpAbp1-D1 = biological target: SpAbp1-D1
# How it was run: as §1
# SpBbc1 = biological target: SpBbc1
# How it was run: as §1
# SpBzz1-D1 = biological target: SpBzz1-D1
# How it was run: as §1
# SpBzz1-D2 = biological target: SpBzz1-D2
# How it was run: as §1
# SpCyk3 = biological target: SpCyk3
# How it was run: as §1
# SpHof1 = biological target: SpHof1
# How it was run: as §1
# SpHof1-2 = biological target: SpHof1-2
# How it was run: as §1
# SpHof1-3 = biological target: SpHof1-3
# How it was run: as §1
# SpHse1 = biological target: SpHse1
# How it was run: as §1
# SpLsb1 = biological target: SpLsb1
# How it was run: as §1
# SpLsb4 = biological target: SpLsb4
# How it was run: as §1
# SpMyo1 = biological target: SpMyo1
# How it was run: as §1
# SpNbp2 = biological target: SpNbp2
# How it was run: as §1
# SpPex13 = biological target: SpPex13
# How it was run: as §1
# SpRvs167 = biological target: SpRvs167
# How it was run: as §1
# SpSla1-D1-D2 = biological target: SpSla1-D1-D2
# How it was run: as §1
# SpSla1-D3 = biological target: SpSla1-D3
# How it was run: as §1
binder,measurement,setting,value
B1,SPOT peptide array binding signal intensity,AgAbp1,7.5
same,SPOT peptide array binding signal intensity,AgBbc1,14.5
same,SPOT peptide array binding signal intensity,AgBem1-D1,106
same,SPOT peptide array binding signal intensity,AgBzz1-D1,8
same,SPOT peptide array binding signal intensity,AgBzz1-D2,21
same,SPOT peptide array binding signal intensity,AgCyk3,0.5
same,SPOT peptide array binding signal intensity,AgFus1,345
same,SPOT peptide array binding signal intensity,AgHof1,34.5
same,SPOT peptide array binding signal intensity,AgHse1,356
same,SPOT peptide array binding signal intensity,AgLsb1,≤ 0
same,SPOT peptide array binding signal intensity,AgLsb4,61.5
same,SPOT peptide array binding signal intensity,AgMyo5,0.25
same,SPOT peptide array binding signal intensity,AgNbp2,379
same,SPOT peptide array binding signal intensity,AgRvs167,3
same,SPOT peptide array binding signal intensity,AgSho1,122
same,SPOT peptide array binding signal intensity,AgSla1-D1-D2,46
same,SPOT peptide array binding signal intensity,AgSla1-D3,8
same,SPOT peptide array binding signal intensity,CaAbp1-D1,285
same,SPOT peptide array binding signal intensity,CaAbp1-D2,123
same,SPOT peptide array binding signal intensity,CaBbc1,42.5
same,SPOT peptide array binding signal intensity,CaBem1-D1,66.5
same,SPOT peptide array binding signal intensity,CaBzz1-D1,82.5
same,SPOT peptide array binding signal intensity,CaBzz1-D2,63.5
same,SPOT peptide array binding signal intensity,CaCyk3,59
same,SPOT peptide array binding signal intensity,CaFus1,942
same,SPOT peptide array binding signal intensity,CaHof1,≤ 0
same,SPOT peptide array binding signal intensity,CaHse1,121
same,SPOT peptide array binding signal intensity,CaLsb1,4.5
same,SPOT peptide array binding signal intensity,CaLsb4,282
same,SPOT peptide array binding signal intensity,CaMyo5,6
same,SPOT peptide array binding signal intensity,CaNbp2,571
same,SPOT peptide array binding signal intensity,CaRvs167,42.5
same,SPOT peptide array binding signal intensity,CaRvs167-3,4.75
same,SPOT peptide array binding signal intensity,CaSho1,668
same,SPOT peptide array binding signal intensity,CaSla1-D1-D2,152
same,SPOT peptide array binding signal intensity,CaSla1-D3,98.2
same,SPOT peptide array binding signal intensity,ScAbp1,23
same,SPOT peptide array binding signal intensity,ScBbc1,5.25
same,SPOT peptide array binding signal intensity,ScBem1-D1,48
same,SPOT peptide array binding signal intensity,ScBzz1-D1,15
same,SPOT peptide array binding signal intensity,ScBzz1-D2,21
same,SPOT peptide array binding signal intensity,ScCyk3,28.5
same,SPOT peptide array binding signal intensity,ScFus1,328
same,SPOT peptide array binding signal intensity,ScHof1,3
same,SPOT peptide array binding signal intensity,ScHse1,1080
same,SPOT peptide array binding signal intensity,ScLsb1,2
same,SPOT peptide array binding signal intensity,ScLsb2,≤ 0
same,SPOT peptide array binding signal intensity,ScLsb3,639
same,SPOT peptide array binding signal intensity,ScLsb4,92
same,SPOT peptide array binding signal intensity,ScMyo3,2.5
same,SPOT peptide array binding signal intensity,ScMyo5,4.5
same,SPOT peptide array binding signal intensity,ScNbp2,556
same,SPOT peptide array binding signal intensity,ScPex13,54.2
same,SPOT peptide array binding signal intensity,ScRvs167,71.7
same,SPOT peptide array binding signal intensity,ScSho1,1040
same,SPOT peptide array binding signal intensity,ScSla1-D1-D2,290
same,SPOT peptide array binding signal intensity,ScSla1-D3,58.2
same,SPOT peptide array binding signal intensity,SpAbp1-D1,85.5
same,SPOT peptide array binding signal intensity,SpBbc1,1
same,SPOT peptide array binding signal intensity,SpBzz1-D1,109
same,SPOT peptide array binding signal intensity,SpBzz1-D2,1
same,SPOT peptide array binding signal intensity,SpCyk3,8.5
same,SPOT peptide array binding signal intensity,SpHof1,239
same,SPOT peptide array binding signal intensity,SpHof1-2,18
same,SPOT peptide array binding signal intensity,SpHof1-3,327
same,SPOT peptide array binding signal intensity,SpHse1,458
same,SPOT peptide array binding signal intensity,SpLsb1,3.5
same,SPOT peptide array binding signal intensity,SpLsb4,816
same,SPOT peptide array binding signal intensity,SpMyo1,7
same,SPOT peptide array binding signal intensity,SpNbp2,484
same,SPOT peptide array binding signal intensity,SpPex13,26
same,SPOT peptide array binding signal intensity,SpRvs167,20
same,SPOT peptide array binding signal intensity,SpSla1-D1-D2,≤ 0
same,SPOT peptide array binding signal intensity,SpSla1-D3,19
B2,SPOT peptide array binding signal intensity,SpBzz1-D2,≤ 0
same,SPOT peptide array binding signal intensity,SpCyk3,1
same,SPOT peptide array binding signal intensity,SpHof1,≤ 0
same,SPOT peptide array binding signal intensity,SpHof1-2,≤ 0
same,SPOT peptide array binding signal intensity,SpHof1-3,≤ 0
same,SPOT peptide array binding signal intensity,SpHse1,43
same,SPOT peptide array binding signal intensity,SpLsb1,≤ 0
same,SPOT peptide array binding signal intensity,SpLsb4,≤ 0
same,SPOT peptide array binding signal intensity,SpMyo1,1720
same,SPOT peptide array binding signal intensity,SpNbp2,≤ 0
same,SPOT peptide array binding signal intensity,SpPex13,1.5
same,SPOT peptide array binding signal intensity,SpRvs167,≤ 0
same,SPOT peptide array binding signal intensity,SpSla1-D1-D2,2
same,SPOT peptide array binding signal intensity,SpSla1-D3,2
